# Reference: PubChem BioAssay (EPA / NIEHS)
# Calls of active or inactive are those of the source. How the source made its calls: active means hit-call score of the fitted dose curve at least 0.9, where 1 is the maximum; inactive means score below 0.9.
# Assay: CCTE_Shafer_MEA_acute_burst_number: CCTE's Neural Acute Assay for Single-Electrode Bursts, Shafer Lab (AID 2284013)
# Procedure: CCTE_Shafer_MEA_acute assay is conducted using Axion Biosystems 48 well microelectrode array (MEA) plates and Maestro recording system. Each well of the MEA plate contains a grid of 16 microelectrodes embedded in the culture surface. Electrically active cells, such as neurons, can be cultured over the electrodes, and electrical activity in these cells can be recorded extracellularly. The spontaneous firing of neurons is captured from each electrode on a microsecond timescale providing both temporally and spatially precise data. […] The CCTE_Shafer_MEA_acute assay uses primary cultures of rat cortical neurons. As these cultures mature over time, neural networks develop functional activity and form cohesive networks in which electrical activity can be highly coordinated. Baseline 40-minute recordings are made on days post-plating 13 or 15, followed by a secondary 40-minute recording after chemical exposure.CCTE_Shafer_MEA_acute_burst_number is a component of the CCTE_Shafer_MEA_acute assay. It measures the total number of single-electrode bursts (temporally-clustered groups of action potential firing) during a recording in a microelectrode array (MEA) using Axion Biosystems Maestro 768 channel amplifier with the AxIS adaptive spike detector. The recordings before and after chemical treatment are used to calculate a percent change in the burst number in each well.Data from the assay component CCTE_Shafer_MEA_acute_burst_number was analyzed into 1 assay endpoint. This assay endpoint, CCTE_Shafer_MEA_acute_burst_number, was analyzed in the negative analysis fitting direction relative to DMSO as the negative control and baseline of activity. Using a type of functional reporter, gain or loss-of-signal activity can be used to understand electrical activity.
# Spontaneous activity in the cortical cultures was recorded using an Axion Biosystems Maestro 768 channel amplifier and Axion Integrated Studios (AxIS) v1.8 (or later) software. The amplifier recorded from all channels simultaneously (gain = 1200 x; sampling rate = 12.5 kHz/channel): raw signals were filtered with a Butterworth band-pass filter (300-5000 Hz), which filters out slower local field potentials leaving only fast potentials, i.e., "spikes", arising from extracellular currents associated with action potentials (Pine 2006; Wheeler and Nam 2011). On-line spike detection of filtered signals was conducted with the AxIS adaptive spike detector, using a threshold of 8x the root mean squared (rms) noise on each channel. Any electrodes with rms noise levels greater than 5 uV were grounded (e.g., no data were recorded). Once grounded, an electrode was grounded for the duration of the experiment. All recordings were conducted at 37 C. Wells were deemed usable if on the day of the exposure >/= 10 electrodes were active (defined as >/= 5 spikes/min). On DIV 13 or 15, a minimum of three wells from one cortical culture preparation were treated with each compound (0.03-40 uM). Prior to recording baseline activity, each mwMEA plate was placed in the Maestro at 37 C and allowed to sit for 20 min while firing rates stabilized. Baseline activity (40 min) was recorded before the addition of each compound. An additional 40 min of spontaneous activity was recorded in the presence of each compound. Changes in network parameters relative to baseline were assessed following compound treatment.
Compound,outcome,AC50
C#CCOC(=O)[C@@H](C)Oc1ccc(Oc2ncc(Cl)cc2F)cc1,inactive,
CCCCC(CC)CN1C(=O)C2C3C=CC(C3)C2C1=O (centres undefined),inactive,
CCCN(CCC)c1c([N+](=O)[O-])cc(C(F)(F)F)c(N)c1[N+](=O)[O-],inactive,
CCNc1nc(N)nc(Cl)n1,inactive,
CC1(C)C(C=C(Cl)Cl)C1C(=O)OCc1cccc(Oc2ccccc2)c1 (centres undefined),inactive,
C=CCOC(Cn1ccnc1)c1ccc(Cl)cc1Cl (centres undefined),,3.97 µM (active)
O=C(O)c1ccccc1,inactive,
OB(O)O,inactive,
CC(C)(C)[C@@H](O)[C@@H](Cc1ccc(Cl)cc1)n1cncn1,inactive,
Cc1nn(C)c(Oc2ccccc2)c1C=NOCc1ccc(C(=O)OC(C)(C)C)cc1,,0.003 µM (active)
COC(=O)c1ccccc1C(=O)O,inactive,
Oc1ccc(C(c2ccc(O)cc2)C(Cl)(Cl)Cl)cc1,,2.22 µM (active)
CSC(=O)c1cccc2nnsc12,inactive,
CC(C)CCCCCCc1ccc(O)cc1,,6.34 µM (active)
O=C(c1ccccc1)C1CCCCC1,inactive,
CC(C)(c1ccc(O)cc1)c1ccc(O)cc1,,6.17 µM (active)
N#CSCSc1nc2ccccc2s1,inactive,
O=C(c1ccc(O)cc1O)c1ccc(O)cc1O,inactive,
O=C(Nc1ccc([N+](=O)[O-])cc1Cl)c1cc(Cl)ccc1O,,0.0944 µM (active)
